Compounds without any hit were thinned out: in the full panel of roughly 79,000, 15% have a hit. A number with no mark means an inactive call. Active and inactive are the calls of the source. Cut-off read from the data, not from the text of the source: active = growth inhibition above about 70%; inactive = the rest.
Assays:
[1] = NCI Yeast Anticancer Drug Screen. Data for the rad50 strain (AID 155);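 note: 0% = growth of vehicle-only cultures of the same strain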; conditions: S. cerevisiae rad50 strain growth inhibition; at 50.0 µM; active compounds read high
Summary of the method: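 Vehicle-treated cultures provide the reference for the growth inhibition reported for compound-exposed, repair-deficient yeast.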

[2] = NCI Yeast Anticancer Drug Screen. Data for the mec2-1 strain (AID 157); conditions: S. cerevisiae mec2-1 strain, at 50.0 µM, active compounds read high
Summary of the method: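 Readout is yeast growth inhibition, normalised to vehicle-treated controls, in the mec2-1 strain exposed to compound.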

[3] = NCI Yeast Anticancer Drug Screen. Data for the sgs1 mgt1 strain (AID 161);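 note: 0% = growth of cultures given vehicle only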; conditions: S. cerevisiae sgs1 mgt1 strain, at 50.0 µM, active compounds read high
Summary of the method: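 Percent growth inhibition was derived by comparing compound-exposed mutant yeast with vehicle-exposed cultures. The strain carries alterations in DNA damage repair.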

[4] = NCI Yeast Anticancer Drug Screen. Data for the cln2 rad14 strain (AID 165);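 note: 0% = growth equal to vehicle treated cultures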; conditions: S. cerevisiae cln2 rad14 strain, at 50.0 µM, active compounds read high
Summary of the method: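 Relative to vehicle controls, growth inhibition of compound-treated cln2 rad14 yeast was recorded.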

[5] = NCI Yeast Anticancer Drug Screen. Data for the bub3 strain (AID 167); conditions: S. cerevisiae bub3 mutant strain, at 50.0 µM, active compounds read high
Summary of the method: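 Mutant yeast screening strain plus compound; vehicle-treated cultures serve as the 0% inhibition reference.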

[6] = NCI Yeast Anticancer Drug Screen. Data for the mlh1 rad18 strain (AID 175); conditions: S. cerevisiae mlh1 rad18 strain growth inhibition; at 50.0 µM; active compounds read high
Summary of the method: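 Test agents were incubated with a yeast strain of defined genotype (DNA damage repair defect). Inhibition of growth was derived by comparison with vehicle-exposed cultures.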

SMILES | growth inhibition [1] | growth inhibition [2] | growth inhibition [3] | growth inhibition [4] [%] | growth inhibition [5] | growth inhibition [6]
CCC(C)c1ccc(CCO)cc1 (centres undefined) | 27.2% | 2.4% | -10.2% | 10 | -6.65% | 4.45%
COc1ccc(/C=N/N2CCN(/N=C/c3ccc(OC)cc3)CC2)cc1 | 9.85% | 9.7% | 9.2% | -6.1 | 5.1% | -5.35%
Oc1cccc(NCNC2Nc3ccccc3N2)c1 | 6.5% | 14.7% | -1.4% | -11.1 | 9.7% | 13.6%
CN(C=O)c1cccc(C(=O)O)c1 | 4.05% | -1.2% | -3.95% | -29.5 | -2.35% | 7.45%
O=C(NCN1CCOCC1)Nc1ccc(Cl)cc1 | -13.4% | 8.5% | -4.8% | -22.3 | 8.75% | -3.25%
CC(=O)OC1/C=C(\C)C(OC(C)=O)C/C=C(/C)CCC2C(/C=C/C1=O)C2(C)C (centres undefined) | 78.9% (active) | 74.4% (active) | 78.1% (active) | 64.1 | 71.2% (active) | 74% (active)
Cc1cc2nc3c(N)ccc(N)c3nc2cc1N | 5.2% | 4.3% | -0.65% | -17.6 | -29.1% | -7.7%
O=C1CCC(c2nc3ccccc3[nH]2)N1Cc1cccs1 (centres undefined) | -29.4% | -37.1% | -10.2% | -21.9 | -6.85% | -8.55%
CN(C)CCNC(=O)c1nc([N+](=O)[O-])cn1C | 31.9% | 3.55% | -2.25% | 7.35 | 20.4% | -69.2%
CC(O)C(O)C(=O)NN (centres undefined) | -1% | 0.3% | 11.4% | 4 | -2.9% | -6.95%
CC(=O)Nc1ccc(S(=O)(=O)N2c3ccccc3Sc3ccccc32)cc1 | 8.95% | -5.9% | 4.95% | 3.05 | -1.5% | 4.2%
CC(=O)CC(=O)Nc1cccc(O)c1 | -15% | -21.8% | -14.9% | 11.8 | -3.85% | -2.85%
CCO/C=C1\SC(=S)N(CCc2ccc(OC)c(OC)c2)C1=O | -0.85% | -6.85% | -10.9% | -2.2 | -5.6% | -10.5%
O=[N+]([O-])c1ccc(Br)cc1 | -6.5% | -14.2% | 17.7% | 16.2 | -2.3% | 19.2%
COc1ccc([N+](=O)[O-])cc1NC(=S)NC(=O)c1cccc(Br)c1 | -8.6% | 4.2% | -0.1% | -63.6 | 3.7% | 1.55%
CN1CCN(Cc2cc(C(C)(C)C)cc(-c3ccccc3)c2O)CC1 | 39.4% | -25.1% | 6.9% | 6.45 | 8% | 25.6%
CCC(CC)C(=O)NC(=O)NC | -4.85% | -16.5% | -21.2% | -25.1 | -8.05% | 21%
C=C1C(=O)O[C@@H]2C3=C(C)C(=O)C=C[C@]3(C)CC[C@@H]12 | 5.3% | 9.05% | 8.55% | 0.8 | 6.6% | -14.3%
CC1(C)CCCC(OC(=O)c2ccc([N+](=O)[O-])cc2)C1 (centres undefined) | 10.4% | -17.5% | -1.3% | -2.05 | 7.5% | -10.6%
COc1ccc2c(c1)CC1(CC2)CCN(CCCN(C)C)CC1 | -32.3% | -7.85% | -22.2% | 10.6 | -9.7% | -42.3%

SMILES | growth inhibition [1] | growth inhibition [2] | growth inhibition [3] | growth inhibition [4] [%] | growth inhibition [5] | growth inhibition [6]
CCOC(=O)c1nc(SC)sc1NC(=O)c1ccc(OC)cc1 | 12.8% | -7.3% | 13.1% | 6.2 | 17.7% | -4.65%
CCC(OC(=O)Nc1ccc(S(=O)(=O)NC2CCCCC2)cc1)c1ccco1 (centres undefined) | 26.9% | 3.65% | 26.8% | 10.8 | 5.65% | 4.15%
CC(O)CNCC(C)(C)N (centres undefined) | -4.6% | -4.65% | -4.8% | -7.5 | 3.15% | -1.95%
COC(=O)Cc1ccc2c(c1)Sc1ccc(CC(=O)OC)cc1N2C | -4.75% | -43.8% | -10.1% | -18.2 | 34.7% | -36.3%
COC(=O)N1C(c2ccccc2)C=CC(c2ccccc2)N1C(=O)OC (centres undefined) | 12.7% | 11.2% | 10.2% | 4.3 | 17% | 18.2%
O=C(Nc1ccc(S(=O)(=O)N2CCCCC2)cc1)Oc1ccccc1C(=O)O | 26.4% | -4.5% | 3.15% | 16.1 | -1.65% | 4.8%
C[N+]1(C)CCC[N+](C)(C)CC1 | -15.9% | -7.75% | 3.9% | 16.2 | 20.9% | 6.4%
O=c1[nH][nH]c(=O)c2[nH]cnc12 | -11.9% | -8.2% | 29.1% | -62.6 | -6.3% | -10%
Cc1cc(NC(=O)C(=O)CC(=O)c2cccnc2)no1 | -59% | -1.8% | -8.2% | -52.1 | -6.2% | -4.15%
O=C(CC(=O)c1ccc(Cl)cc1)c1ccc(Cl)cc1 | 12.9% | 14.5% | -3.95% | 0.35 | 8.9% | 4.45%
CC(=O)[C@@]1(O)CC[C@H]2[C@@H]3C[C@H](C)C4=CC(=O)C=C[C@]4(C)[C@@]3(F)[C@@H](O)C[C@@]21C | -24.1% | 9.65% | -11.1% | -33 | -4.5% | -22.1%
CN(C)C=Nc1ccc2[nH]c3ccccc3c2c1 | -25.4% | -13.1% | -16.2% | 14.3 | 22.9% | 21.4%
OCC1(c2ccccc2)CCNCC1 | -8.7% | -4.9% | -2.1% | -0.7 | -9.7% | 26.6%
COC(=S)SSC(=S)NCCN(CCNC(=S)SSC(=S)OC)C(=S)SSC(=S)OC | 2.05% | 6.2% | -2.65% | -2.7 | 7.8% | 26.6%
Nc1nc(-c2ccccc2)nc2nc[nH]c12 | 8.75% | -3.9% | -20.3% | -2.2 | 0.85% | 5.85%
C/C=C/C=N/NS(=O)(=O)c1ccc(C)cc1 | 11.3% | 17.8% | -4.1% | -45.4 | -1% | -12.4%
CNCCC1CCCCCC1 | 1.8% | 5.45% | -1.15% | -13.5 | 10.9% | -2.8%
CCCCCCCCCCCCCC(=O)Cl | -52.4% | -4% | -47.2% | -39.9 | -65.5% | -104%
CCOC(=O)c1[nH]n(-c2ccccc2)c(=O)c1/C=N/C(=S)Nc1c(CC)cccc1CC | -18.1% | -29.2% | -18.2% | -13.2 | -8.25% | -15.1%

From PubChem BioAssay (NCI)
